PubChem BioAssay AID1159580 (chemical genetic matrix, 2015)
Values joined by “and” are separate entries in the source; they are usually repeats but may differ in a detail not shown here. Equal values may be shown once. Screen size: about 5,500 compounds; about 2,000 (36%) were called active. Another 18% or so got no clear call; they are omitted. Cut-off read from the data, not from the text of the source: active = normalized growth mostly below about 0.91 (no sharp cut-off); inconclusive = no clear call, values can overlap the other calls; inactive = mostly above about 0.92. This is one part of the list.

Assay: chemical genetic growth profiling, strain panel (AID 1159580);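 note: tested at 20 µM; growth read once vehicle control cultures reached saturation at 30 °C; 1 = growth at the plate median or of vehicle wells; lower values mean less growth of the strain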
Details: S. cerevisiae deletion strains, growth OD

Measured: normalized growth

CN(Cc1cc(Br)cc(Br)c1N)C1CCCCC1
inactive: locus YAL021C, strain ccr4, active compounds read low 0.979 | locus YAL026C, strain drs2, active compounds read low 1.03 | locus YAL030W, strain snc1, active compounds read low 1.06 | locus YBL061C, strain skt5, active compounds read low 1.03 | locus YBR009C, strain hhf1, active compounds read low 1 | locus YBR021W, strain FUR4, active compounds read low 0.948 | locus YBR023C, strain chs3, active compounds read low 1.03 | locus YBR171W, strain sec66, active compounds read low 1.06 | locus YBR229C, strain ROT2, active compounds read low 1.01 | locus YBR231C, strain swc5, active compounds read low 1.02 | locus YBR279W, strain paf1, active compounds read low 1.02 | locus YCL011C, strain gbp2, active compounds read low 1.02 | locus YCL016C, strain dcc1, active compounds read low 1.01 | locus YCL029C, strain bik1, active compounds read low 1.02 | locus YCL061C, strain MRC1, active compounds read low 1.01 | locus YCL069W, strain vba3, active compounds read low 1.03 | locus YCR088W, strain abp1, active compounds read low 1.05 | locus YDL005C, strain med2, active compounds read low 1.07 | locus YDL035C, strain GPR1, active compounds read low 0.943 | locus YDL040C, strain nat1, active compounds read low 1.03 | locus YDL074C, strain BRE1, active compounds read low 0.954 | locus YDL101C, strain DUN1, active compounds read low 0.999 | locus YDL134C, strain PPH21, active compounds read low 1 | locus YDL185W, strain tfp1, active compounds read low 1.02 | locus YDL192W, strain arf1, active compounds read low 1.02 | locus YDR001C, strain nth1, active compounds read low 1.03 | locus YDR069C, strain doa4, active compounds read low 0.983 | locus YDR101C, strain arx1, active compounds read low 0.999 | locus YDR137W, strain rgp1, active compounds read low 1.03 | locus YDR159W, strain sac3, active compounds read low 1.09 | locus YDR162C, strain NBP2, active compounds read low 1.02 | locus YDR195W, strain ref2 1.13 | locus YDR297W, strain sur2, active compounds read low 1.03 | locus YDR318W, strain mcm21, active compounds read low 0.982 | locus YDR334W, strain swr1, active compounds read low 1.03 | locus YDR335W, strain msn5, active compounds read low 1.02 | locus YDR388W, active compounds read low 1.01 | locus YDR392W, strain spt3, active compounds read low 0.975 | locus YDR502C, strain sam2, active compounds read low 0.996 | locus YEL003W, strain gim4, active compounds read low 1.01 | locus YEL037C, strain rad23, active compounds read low 1.03 | locus YEL061C, strain CIN8 (second series), active compounds read low 0.991 | locus YEL061C, strain CIN8, active compounds read low 0.975 | locus YER015W, strain faa2, active compounds read low 1.03 | locus YER016W, strain bim1, active compounds read low 0.988 | locus YER110C, active compounds read low 1.03 | locus YER111C, strain swi4, active compounds read low 1.04 | locus YER155C, strain BEM2 (second series), active compounds read low 1.03 | locus YER155C, strain BEM2, active compounds read low 1.01 | locus YER167W, strain BCK2, active compounds read low 1.02 | locus YFR010W, strain ubp6, active compounds read low 0.994 | locus YGL078C, strain dbp3, active compounds read low 1.02 | locus YGL086W, strain mad1, active compounds read low 0.967 | locus YGL167C, strain pmr1, active compounds read low 1.03 | locus YGL173C, strain kem1, active compounds read low 0.995 | locus YGL227W, strain vid30, active compounds read low 1.04 | locus YGL240W, strain doc1, active compounds read low 0.965 | locus YGL248W, strain PDE1, active compounds read low 0.984 | locus YGL253W, strain hxk2, active compounds read low 1.03 | locus YGR135W, strain pre9, active compounds read low 1.02 | locus YGR252W, strain gcn5, active compounds read low 0.84 | locus YHR013C, strain ard1, active compounds read low 1.06 | locus YHR027C, strain rpn1, active compounds read low 1.01 | locus YHR030C, strain SLT2, active compounds read low 1.02 and 0.894 | locus YHR079C, strain IRE1 (second series), active compounds read low 1.02 | locus YHR079C, strain IRE1, active compounds read low 0.936 | locus YHR094C, strain hxt1, active compounds read low 1.03 | locus YHR129C, strain ARP1, active compounds read low 1.01 | locus YHR142W, strain chs7, active compounds read low 1.06 | locus YHR200W, strain rpn10, active compounds read low 1.01 | locus YIL066C, strain RNR3, active compounds read low 0.991 | locus YIL073C, strain SPO22, active compounds read low 1.06 | locus YIL125W, strain kgd1, active compounds read low 1.01 | locus YIR030C, strain dcg1, active compounds read low 1.02 | locus YJL092W, strain hpr5, active compounds read low 1.03 | locus YJL095W, strain BCK1 (second series), active compounds read low 1.02 | locus YJL095W, strain BCK1, active compounds read low 0.97 and 0.902 | locus YJL115W, strain asf1, active compounds read low 1.06 | locus YJL129C, strain trk1, active compounds read low 1.03 | locus YJL134W, strain LCB3, active compounds read low 1.02 | locus YJL154C, strain vps35, active compounds read low 1.03 | locus YJL164C, strain tpk1, active compounds read low 1.02 | locus YJL166W, strain qcr8, active compounds read low 1 | locus YJL168C, strain set2, active compounds read low 1.02 | locus YJL187C, strain SWE1 (second series), active compounds read low 0.974 | locus YJR043C, strain POL32, active compounds read low 0.987
active: locus YJR066W, strain TOR1, active compounds read low 0.81
